# Assay outcomes (PubChem BioAssay)
# The sample as a whole holds a higher share of hits than the screen did.
# Lassa entry inh: inhibitors of Lassa virus binding or cell entry; Lassa virus pseudotype entry inhibition, cell reporter; Potency, µM (series often up to 37.9 µM), for the others: top-dose activity change, negative = inhibition, hits mostly inhibitors; actives 1.2% (n = 300,000); AID 540256; calls by dose curve; tested in HEK293 cells; further: potency means the concentration at half of the fitted maximal effect; on the % scale 0 is the no-effect control and ±100 the full control effect; nearly all actives have a fitted effect of over 50% in size
# MARV entry inh: inhibitors of Marburg virus binding or cell entry. Marburg virus pseudotyped entry inhibition, cell reporter. Potency, µM (series often up to 37.8 µM), for the others: at the top dose activity change, negative = inhibition, usual class: inhibitors. actives 1.8% (n = 300,000); calls by dose curve; tested in HEK293 cells; further: potency means the concentration at half of the fitted maximal effect; on the % scale 0 is the no-effect control and ±100 the full control effect
# Shiga inhibitor: inhibitors of Shiga toxin in Vero cells; Vero cells, Shiga toxin protein synthesis inhibition reporter; inhibition, % at 38.7 µM; actives 9.2% (n = 290,000); AID 2315; in the data active means inhibition mostly above about 28%, no sharp cut-off; inactive means mostly below about 43%; further: 0% is about no effect
# AMA1-RON2 inh: inhibitors of Plasmodium falciparum AMA1-RON2 interaction. AlphaScreen AMA1-biotinylated RON2 peptide binding. Potency, µM (titrated, usually from 58.2 µM), for inactives: at the highest dose activity change, negative = inhibition, hits mostly inhibitors. actives 0.2% (n = 360,000); active means well fitted inhibition curve with a large enough effect; inconclusive means small, poorly fitted or top-dose-only effect; inactive means no such curve, though single readings can be large or run the other way;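 further: potency means the concentration at half of the fitted maximal effect; 0% = vehicle wells and -100% = peptide control; nearly all actives have a fitted effect of over 45% in size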
#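 AMA1 (3D7) with his tag at 25 nM final met compounds first, then biotinylated RON2 peptide at 25 nM; detection used donor plus acceptor beads, 10 µg/mL apiece, read by AlphaScreen after 30 min at room temperature.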
# Cycloheximide cs: affects cycloheximide protein synthesis inhibition readout, counter-screen. max response, %. cell reporter, cycloheximide protein synthesis inhibition counterscreen. actives 12% (n = 300,000). AID 2314; in the data active means max response mostly above about 13%, no sharp cut-off; inactive means mostly below about 14%; further: read at 38.3 µM for the half of the compounds with a filed dose; 0% is about no effect
# An asterisk follows results filed as active; u = inconclusive; x = not tested or not shown; [ ] = remark or other dose.
SMILES,Lassa entry inh,MARV entry inh,Shiga inhibitor,AMA1-RON2 inh,Cycloheximide cs
CC(C)OC(=O)C(O)(c1ccc(Cl)cc1)c1ccc(Cl)cc1,x,x,-5,x,-8
COC(=O)c1ccc(CNC(=O)COC(=O)c2cccs2)cc1,-1%[46.1 µM],23%,x,13%,x
Cc1cc2ncn(C(=O)N3CCCCC3)c2cc1C,u,6%,36,u,13
CCc1ccc2oc(C(=O)Nc3nonc3C)c(C)c2c1,x,x,106*,-6%,36*
O=C(C[n+]1cccc2ccccc21)c1ccccc1,0%,u,26,2%,6
CC(NC(=O)c1cccc(S(=O)(=O)N2CCN(Cc3ccccc3)CC2)c1)c1ccc(Cl)cc1 (stereo not given),0.89µM*,u,x,-22%,x
Cc1ccc(/C=C/C(=O)NC(C)c2ccccc2)cc1 (stereo not given),11µM*,9%,24,8%[2.32 µM],-3
COc1ccc(NC(=O)c2ccc3snnc3c2)cc1,-17%,6%[46.1 µM],64*,3%,46*
CCOc1cc(C(=O)N=c2sccn2C)ccc1OC(F)F,x,x,71,-2%,35*
CC(=O)Oc1cc2c(C(=O)NCc3ccncc3)c(C)oc2c2ccccc12,x,x,13,-1%,8.6*
CCc1ccc(C(=O)CN2C(=O)NC(C)(CCc3ccccc3)C2=O)cc1 (stereo not given),0%,11%,-2,-15%,-2
CCCNC(=O)N1C2=NC(C(=O)OC)=C(C(=O)OC)[C@@H]3Nc4ccccc4[C@]23C[C@H]1C(=O)OC,u,3%[14.2 µM],x,x,x
CN=C1S/C(=C\c2ccc(OCC(=O)OC)c(OC)c2)C(=O)N1C,x,x,x,-1%,13*
COc1ccc(OCC#CCN2CCNCC2)cc1,x,x,17,-29%,11
CSc1ccccc1OCc1cc(C(=O)NCCN2CCCC(O)C2)no1 (stereo not given),1%,-2%,-7,-12%,10
COC(=O)[C@@]12C[C@@H](CC(=O)NCC3CCCCC3)C(=O)N(Cc3ccco3)C1=CCC(C)(C)C2,x,x,x,-8%,x
CC1CCCN(C(=O)CCNC(=O)Cn2cnc3ccccc3c2=O)C1 (stereo not given),21%[46.1 µM],u,-7,5%,-3
CCc1noc(C)c1C(=O)N(CC)CC(=O)Nc1cc(Cl)ccc1C,x,x,x,97%,x
CC1(Cc2ccc(C(F)(F)F)nc2)C(=O)Nc2cc(-c3ccccc3Cl)ccc21 (stereo not given),x,x,x,12%,x
Cc1nccn1CC(=O)N/N=C/c1cccs1,5%,10%,3,0%,-2
COc1ccc(CCNC(=O)C2CCN(c3ncnc4c3nc3n4CCCCC3)CC2)c(OC)c1,-6%[46.1 µM],x,x,x,x
CC(C)c1cc(C(=O)NC2CCCCC2)no1,-11%,u,11*,0%,35*
CCC(NC(=O)c1ccccc1NC(=O)c1ccc(OC)cc1)C(=O)N1CCCC1 (stereo not given),-3%,12%,34*,-8%,46*
CSc1ccc(/C=N/N2CCN(C)CC2)cc1,-27%[46.1 µM],u,72,-1%,29*
CCOC(=O)CCCNC(=O)N1CCc2nc(-c3ccc(OC)cc3C)c3c(c2C1)CO[C@@H](c1ccccc1)C3,x,-5%[14.2 µM],x,x,x
SMILES,Lassa entry inh,MARV entry inh,Shiga inhibitor,AMA1-RON2 inh,Cycloheximide cs
Cc1ccc(C(=O)Nc2cnc3sc(C)nn3c2=O)cc1,u,1%,58*,-4%,37*
CCOc1ccc(C(=O)Nc2ccc3c(c2)OCCO3)cc1,u,u,49*,13%,34*
CS(=O)(=O)Nc1ccc(C(=O)Nc2ccc3ccccc3c2)cc1,2%,18%,x,-10%,35*
OCC[C@@H]1C[C@@H](O)[C@H](O)[C@@]2(CCCc3ccccc3O2)O1,x,x,-3,5%,1
Cc1cnc(C(=O)Nc2ccc(N3CCOCC3)cc2)cn1,28%[14.3 µM],u,66*,11%,22*
CC(=O)Nc1ccc(C(=O)Nc2cccc(-c3cnc4ccccc4n3)c2)cc1,-10%,24%[46.1 µM],30,-10%,18
COc1cc(/C=N/Nc2nc(Nc3ccc(C)cc3)nc(-n3nc(C)cc3C)n2)cc(OC)c1OC,u,u,109*,66%,7
COc1ccccc1OCCCn1cc(C=O)c2ccccc21,u,u,16,-26%,5
Cc1ccc(-c2n[nH]c(=S)n2/N=C/c2ccc(C)s2)cc1,1.3µM*,-10%,-17,9%,-7
CC(C)C[C@H](NC(=O)[C@H](CCCCN)NC(=O)[C@H](CCCNC(=N)N)NC(=O)[C@H](C)NC(=O)[C@H](CO)NC(=O)[C@H](CCCCN)NC(=O)[C@H](CCCNC(=N)N)NC(=O)[C@H](C)NC(=O)CNC(=O)[C@@H](NC(=O)[C@H](Cc1ccccc1)NC(=O)CNC(=O)CNC(=O)[C@@H](N)Cc1ccccc1)[C@@H](C)O)C(=O)N[C@@H](C)C(=O)N[C@@H](CC(N)=O)C(=O)N[C@@H](CCC(N)=O)C(=O)O,x,x,16,x,-1
Clc1ccc2c(c1)[C@H]1OCC[C@H]1[C@@H](c1ccco1)N2,x,x,66*,-3%,25*
